Reference: PubChem BioAssay (NCI)
This is part of a sample that, as a whole, favours compounds with a hit. Of some 83,000 tested, about 20% had one in any assay.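 The endpoint reported here, percent growth, reads 100 for growth as untreated, 0 for no net growth and -100 for all cells dead.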 Unmarked numbers belong to inactive results. Calls of active or inactive are those of the source. How the source made its calls: active means growth percent below 10; inactive means the rest.

Tests used:
Assay in all cases: NCI-60 one-dose screen, 48 h (100 = growth as untreated, 0 = no growth, -100 = all killed)
Settings in all cases: 10 µM unless noted
[1] = test system: SK-MEL-2 melanoma
[2] = test system: EKVX NSCLC
[3] = test system: SN12C renal
[4] = test system: UO-31 renal
[5] = test system: TK-10 renal
[6] = test system: ACHN renal
[7] = test system: CAKI-1 renal
[8] = test system: A498 renal
[9] = test system: CCRF-CEM leukemia
[10] = test system: MOLT-4 leukemia

## Oc1ccc(/C=N/Nc2nc3ccccc3s2)c(O)c1
[1]
  growth: 24%
[2]
  growth: 43.2%
[3]
  growth: 49.9%
[4]
  growth: 10.2%
[5]
  growth: 22.9%
[6]
  growth: 23.2%
[7]
  growth: 12.3%
[8]
  growth: 77.9%
[9]
  growth: 27.1%
[10]
  growth: 18.8%

## O=C(/C=C/c1ccc([N+](=O)[O-])cc1)c1ccc2c3c(cccc13)CC2
[1]
  growth: -24.8% (active)
[2]
  growth: 87.3%
[3]
  growth: 89.8%
[4]
  growth: 19.2%
[5]
  growth: 107%
[6]
  growth: 99.1%
[7]
  growth: 72.1%
[8]
  growth: -63.2% (active)
[9]
  growth: 35.5%
[10]
  growth: 62.7%

## Cc1nn(-c2nc3ccccc3s2)c(C)c1Oc1ccccc1O
[1]
  growth: -9.64% (active)
[2]
  growth: 93.2%
[3]
  growth: 73.2%
[4]
  growth: 38.9%
[5]
  growth: 100%
[6]
  growth: 57.8%
[7]
  growth: 98.8%
[8]
  growth: 51.7%
[9]
  growth: 76.6%
[10]
  growth: 31.6%

## CC(=O)Nc1ccc(C(=O)COc2cccc(/C=C3\CCc4ccccc4C3=O)c2)cc1
[1]
  growth: 51.2%
[2]
  growth: 80.3%
[3]
  growth: 99.5%
[4]
  growth: 5.8% (active)
[5]
  growth: 103%
[6]
  growth: 92.1%
[7]
  growth: 254%
[8]
  growth: 92.7%
[9]
  growth: 11.6%
[10]
  growth: 38%

## Cc1cc(C)nc(NS(=O)(=O)c2ccc(Nc3nc4nc(SCc5ccccc5)nc(-c5ccc(O)cc5)c4c(=O)[nH]3)cc2)n1
[1]
  growth: 92%
[2]
  growth: 96%
[3]
  growth: 102%
[4]
  growth: 97%
[5]
  growth: 105%
[6]
  growth: 104%
[7]
  growth: 85.9%
[8]
  growth: 90.7%
[9]
  growth: 71.2%
[10]
  growth: 73.8%

## COc1cccc(/C=N/Nc2nc3ccccc3s2)c1OC
[1]
  growth: 81%
[2]
  growth: 95.7%
[3]
  growth: 102%
[4]
  growth: 85.1%
[5]
  growth: 64.8%
[6]
  growth: 79.7%
[7]
  growth: 78.8%
[8]
  growth: 121%
[9]
  growth: 77%
[10]
  growth: 74.4%

## COc1ccc2ncccc2c1Cc1c(OC)ccc2ncccc12
[1]
  growth: 75.6%
[2]
  growth: 85.4%
[3]
  growth: 89.4%
[4]
  growth: 55.6%
[5]
  growth: 89.2%
[6]
  growth: 86.1%
[7]
  growth: 57.6%
[8]
  growth: 60.4%
[9]
  growth: 70.7%
[10]
  growth: 57.9%

## COc1cc(/C=N/NC(=O)c2ccc(C(F)(F)F)nc2Nc2ccc(Cl)cc2C)ccc1O
[1]
  growth: 18.8%
[2]
  growth: 38.4%
[3]
  growth: 68.6%
[4]
  growth: 0.291% (active)
[5]
  growth: 49.7%
[6]
  growth: 33.4%
[7]
  growth: 39.6%
[8]
  growth: -37.9% (active)
[9]
  growth: 12.6%
[10]
  growth: -23.6% (active)

## Cc1cc(=O)oc2cc(OCCn3c(C)nn(-c4ccc(Cl)cc4)c3=O)ccc12
[1]
  growth: 3.55% (active)
[2]
  growth: 58.7%
[3]
  growth: 51.8%
[4]
  growth: 42.8%
[5]
  growth: 59.6%
[6]
  growth: 41.9%
[7]
  growth: 19.5%
[8]
  growth: 25.7%
[9]
  growth: 13.4%
[10]
  growth: 37.6%

## Cc1ccccc1NC(=O)NC(CC(N)=O)c1ccc2c(c1)nc(-c1cccc(Oc3ccc(C(C)(C)C)cc3)c1)n2CCCN1CCCCC1C (stereo not given)
[1]
  growth: 51.8%
[2]
  growth: 79.2%
[3]
  growth: 59.1%
[4]
  growth: 88.6%
[5]
  growth: 31.1%
[6]
  growth: 74.4%
[7]
  growth: 92.6%
[8]
  growth: 69.4%
[9]
  growth: 1.56% (active)
[10]
  growth: -10.6% (active)

## N=C1c2nc3n(c2C(=O)c2nc4n(c21)CCCCC4)CCCCC3
[1]
  growth: 118%
[2]
  growth: 103%
[3]
  growth: 106%
[4]
  growth: 83.6%
[5]
  growth: 142%
[6]
  growth: 105%
[7]
  growth: 95.1%
[8]
  growth: 91.6%
[9]
  growth: 104%
[10]
  growth: 93.7%

## Cc1cc(C(=O)Nc2ccc3cc(CN4CCOCC4)ccc3n2)c(C)n1-c1ccccc1
[1]
  growth: 16.6%
[2]
  growth: 44.9%
[3]
  growth: 73%
[4]
  growth: 53.3%
[5]
  growth: 70.4%
[6]
  growth: 50.5%
[7]
  growth: 49.7%
[8]
  growth: 79.8%
[9]
  growth: 8.79% (active)
[10]
  growth: -17.4% (active)

## O=C1Nc2ccc(Cl)cc2[C@@](C#CC2CC2)(C(F)(F)F)O1
[1]
  growth: 95.5%
[2]
  growth: 112%
[3]
  growth: 85.8%
[4]
  growth: 116%
[5]
  growth: 106%
[6]
  growth: 88.6%
[7]
  growth: 91.4%
[8]
  growth: 106%
[9]
  growth: 87.4%
[10]
  growth: 74.1%
